According to PubChem BioAssay (NCI):
Where “and” joins values, the source holds several entries; their conditions need not be identical. Equal entries are not always repeated. Compounds without any hit were thinned out: in the full panel of roughly 83,000, 20% have a hit.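 A percent growth of 40 corresponds to 60% growth inhibition; 0 means no net growth; -100 means all cells died. Active threshold: below 10.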 Values without a mark were called inactive. Calls of active or inactive are those of the source.

system: MDA-MB-468 breast; test: NCI-60 one-dose screen, 48 h (100 = growth as untreated, 0 = no growth, -100 = all killed); conditions: 10 µM unless noted

In the case of `c1ccc(C(c2nc3ncncc3[nH]2)N2CSc3nc4ncncc4n3C2)cc1` (stereo not given), the growth is reported as 7.36% (active).
`O=C(Nc1ccc(Nc2ccncc2)cc1)c1ccc([N+](=O)[O-])cc1` was tested, and the growth was -28.1% (active).
With `CN(C)CC1C(=O)O[C@H]2[C@H]1CC/C(COC(=O)NCc1ccc(Cn3c(=O)sn(CCCI)c3=O)cc1)=C\CC[C@@]1(C)O[C@@H]21` (stereo not given in full) the growth was -73.3% (active).
With `Cc1ccc2cccc([N+](=O)[O-])c2n1` the growth was 107% and 100%.
In the case of `N#C/C(=C\c1ccc(-c2ccc(F)cc2)o1)C(=O)Nc1ncc(Cc2ccc(Cl)cc2Cl)s1`, the growth is reported as -54.9% (active).
With `O=S(=O)(NCCCNc1cc(-c2cn(-c3ccccc3)nc2-c2cccc(O)c2)ccn1)c1ccc(F)cc1` the growth was -1.5% (active).
For `Clc1ccc(-c2nnc(COc3ccc(C4=NNC(c5ccco5)C4)cc3)o2)cc1` (stereo not given), the growth was 9.43% (active).
In the case of `N=c1c2c(-c3ccccc3)c(-c3ccccc3)n(Cc3ccccc3)c2ncn1CCCO`, the growth is reported as -0.433% (active).
In the case of `COc1ccc(CNCCN2C(=O)c3ccc4c5c(ccc(c35)C2=O)C(=O)N(CCNCc2ccc(OC)c(OC)c2OC)C4=O)c(OC)c1OC`, the growth is reported as -87.2% (active).
`O=C1Nc2ccccc2/C1=C/c1cn(CC(O)Cn2cc(/C=C3\C(=O)Nc4ccccc43)c3ccccc32)c2ccccc12` (stereo not given) was tested, and the growth was -84.8% (active).

First: c1ccc(Nc2ccccn2)cc1
Second: O=C1OC(c2ccccc2)C(O)=C1c1ccccc1 (stereo not given)
The growth of the first is higher: 111% for the first, 108% for the second.

First: COc1cc2c(c(OC)c1)C1c3cc(OC)ccc3NC(=O)N1CC2 (stereo not given)
Second: COc1ccc(OC)c(/C=C/c2nnc(Nc3ccc(Cl)cc3)o2)c1
The growth of the first is higher: 70.1% for the first, 66% for the second.

Going from `Nc1nc(N)c2cc(CNc3ccc(C(=O)NC(CC(=O)O)C(=O)O)cc3)ccc2n1` (stereo not given) to `CCOC(=O)C(Cc1cc(I)c(O)c(I)c1)NC(=O)c1ccccc1` (stereo not given), the growth rises from 61.4% to 98.9%.

First: CCn1cc(C(=O)O)c(=O)c2cnc(N3CCCC3)nc21
Second: Cc1cc([N+](=O)[O-])c(C)cc1C(=O)O
The growth of the first is lower: 99.2% for the first, 109% for the second.

Compared with `O=C1Cc2c(sc3c(F)cccc23)C(c2ccccc2[N+](=O)[O-])N1` (stereo not given), `O=C(Nc1ccccc1F)Nc1ccccc1Cl` is lower in growth: 86.9% for the first, 76% for the second.

Compared with `COc1cc(/C=C2\C(=O)N(CCOc3cc(O)c4c(=O)cc(-c5ccccc5)oc4c3)c3ccccc32)cc(OC)c1O`, `O=C(Oc1cccc2ccccc12)c1ccccc1C(=O)c1ccccc1` is higher in growth: 89.6% for the first, 103% for the second.

Going from `COC(=O)CCc1cc(O)c2c(c1)[C@@H](C(=O)OC)[C@H](c1ccc(O)c(O)c1)O2` to `COC(=O)c1[nH]c(=O)c(C#N)c(C(=O)OC)c1C(=O)c1ccccc1`, the growth rises from 83.4% to 102%.

Going from `CCCCCCCCSc1ncnc2c1ncn2CO` to `COCCCC/C(=N\OCCN)c1ccc(C(F)(F)F)cc1`, the growth rises from 11.9% to 101%.

First: CC(=O)CC(=O)c1ccccc1.[Cu+2]
Second: CCN1C(=O)N(CC)C2SC(N/N=C/c3ccccc3)=NC21 (stereo not given)
The growth of the first is higher: 96.7% for the first, 34.4% for the second.

Going from `COc1ccc(-c2cnc3ccccc3n2)cc1` to `COc1ccc(Nc2nc(N/N=C/c3ccc(O)cc3)nc(Nc3ccc([N+](=O)[O-])cc3)n2)cc1`, the growth rises from 99.7% to 117%.

Going from `O=c1oc2ccccc2cc1-c1cc(-c2ccc(-c3cc(-c4cc5ccccc5oc4=O)nc(-c4cc5ccccc5oc4=O)c3)cc2)cc(-c2cc3ccccc3oc2=O)n1` to `COc1cc(NC(=O)Nc2cnc(Nc3ccc(N4CCOCC4)cc3)nc2Oc2ccc(F)cc2)cc(OC)c1`, the growth rises from 84.3% to 95.5%.

Compared with `CC(=O)N(N=O)c1ccc([N+](=O)[O-])cc1Cl`, `O=C(Nc1ccc([N+](=O)[O-])cc1)C(=O)Nc1ccc([N+](=O)[O-])cc1` is higher in growth: 29.7% for the first, 105% for the second.

First: Cc1ccc(Nc2nccc(N(C)c3ccc4c(C)n(C)nc4c3)n2)cc1S(N)(=O)=O
Second: Cn1cc(-c2noc(-c3cn(C)c4ncc(F)cc34)n2)c2cc(Cl)ccc21
The growth of the first is lower: 34.1% for the first, 52.9% for the second.

First: CC(=O)O[C@@H]1C[C@]2(C(C)C)O[C@@]1(C)[C@@H]1CCC(C)=C1[C@@H]2OC(=O)/C=C/c1ccccc1
Second: O=C(N/N=C/C[C@@H]1[C@@H](/C=C/[C@@H](O)COc2cccc(Cl)c2)[C@H](O)C[C@@H]1O)c1ccncc1
The growth of the first is lower: 81.5% for the first, 97.9% for the second.

Going from `CN(C)C1CCC(NC2=CC(=O)C=CC2=O)CC1` (stereo not given) to `CC(C)(N)COS(=O)(=O)O`, the growth rises from 105% to 107%.
